In PubChem BioAssay:
Values without a mark were called inactive. Calls of active or inactive are those of the source. Rule as the data show it: active = fold change permeability below about 0.7 or above about 1.3; inactive = in between.

Assay: compounds altering in vitro BBB leakiness – cell-based, FITC-avidin fluorescence, HTS, primary screen (AID 1963498); also: test concentration not given here
Conditions: brain endothelial barrier, actives lie on both sides

| Structure (SMILES) | fold change permeability |
| --- | --- |
| CCCCCCN(CCCCCC)C(=O)Cc1c(-c2ccc(F)cc2)[nH]c2ccccc12 | 1.4 (active) |
| Cc1cn[nH]c1 | 0.8 |
| NCCS(=O)O | 1 |
| Cn1c(=O)c2[nH]c(-c3ccccc3)nc2n(C)c1=O | 1.1 |
| O=C1c2ccccc2-c2n[nH]c3cccc1c23 | 1.5 (active) |
| O=C(O)c1cc(=O)c2ccccc2[nH]1 | 1.6 (active) |
| Clc1ccc(N2CCN(Cc3cc4ccccn4n3)CC2)cc1 | 1.3 (active) |
| CC(C)COCC(CN(Cc1ccccc1)c1ccccc1)N1CCCC1 (centres undefined) | 1 |
| CN(C)CC/C=C1/c2ccccc2Sc2ccc(Cl)cc21 | 1.1 |
| O=C(O)c1ccc(-c2ccc(/C=C3\SC(=S)N(Cc4ccccc4)C3=O)o2)cc1 | 2 (active) |
| N[C@@H](CC(=O)O)C(=O)O | 1 |
| NS(=O)(=O)C#Cc1ccccc1 | 1.8 (active) |
| CC(C)(C)NCC(O)COc1nsnc1N1CCOCC1 (centres undefined) | 1.4 (active) |
| C[C@H]1c2cccc(O)c2C(O)=C2C(=O)[C@]3(O)C(O)=C(C(N)=O)C(=O)[C@@H](N(C)C)[C@@H]3[C@@H](O)[C@@H]21 | 0.9 |
| NC(N)=NC(N)=Nc1cccc(Cl)c1 | 1.2 |
| CN1C2CCC1CC(OC(c1ccccc1)c1ccccc1)C2 (centres undefined) | 1.7 (active) |
| CN(C)CCCN1c2ccccc2Sc2ccc(C(F)(F)F)cc21 | 1.2 |
| CCCCOc1ccc(CC/C=C2\SC(=O)N(CCN)C2=O)cc1 | 1.6 (active) |
| COc1cc(/C=C/C(=O)N2CCC=CC2=O)cc(OC)c1OC | 1 |
